Screening data (PubChem)
hDAT+cocaine – modulates human dopamine transporter uptake under cocaine; Q01959; LLC-PK1 hDAT cells, [14C]-dopamine uptake with cocaine IC80; actives deviate in either direction; B-score at 10 µM; 110,000 compounds, 1.3% hits;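 active = Z score or B-score, a plate-position-corrected score, falls beyond the plate's 99.7% confidence bounds, in either direction; inactive = both scores lie inside the 99.7% bounds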;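 note: scored against the spread of the other compound wells on the same plate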
Target sequence (Q01959 whole entry, looked up): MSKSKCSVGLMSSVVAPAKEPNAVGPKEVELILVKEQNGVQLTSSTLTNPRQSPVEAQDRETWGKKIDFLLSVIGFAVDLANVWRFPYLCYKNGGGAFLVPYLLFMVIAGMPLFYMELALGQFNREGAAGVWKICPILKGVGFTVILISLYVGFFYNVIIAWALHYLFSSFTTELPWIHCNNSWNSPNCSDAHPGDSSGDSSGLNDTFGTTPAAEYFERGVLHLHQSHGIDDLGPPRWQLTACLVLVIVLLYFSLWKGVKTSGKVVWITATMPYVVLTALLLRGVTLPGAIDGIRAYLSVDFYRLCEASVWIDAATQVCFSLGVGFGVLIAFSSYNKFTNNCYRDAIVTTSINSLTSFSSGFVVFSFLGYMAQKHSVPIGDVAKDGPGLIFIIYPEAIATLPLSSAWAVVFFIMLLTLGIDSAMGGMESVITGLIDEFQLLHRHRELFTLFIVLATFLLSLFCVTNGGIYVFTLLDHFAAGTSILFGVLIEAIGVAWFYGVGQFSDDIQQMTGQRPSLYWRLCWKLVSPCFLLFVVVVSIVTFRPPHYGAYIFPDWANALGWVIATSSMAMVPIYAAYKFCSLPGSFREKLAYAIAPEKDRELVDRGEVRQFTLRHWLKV
PTK2B oligo ant – Pyk2 (human) oligomerization antagonism. Q14289. Q293 cells, Pyk2 FERM NanoBiT luminescence; stronger effect = lower value. z-score (the deposit names both 25 µM and 10 µM). 99,000 compounds, 0.83% hits;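 active = Z-score of -3 or lower, scaled per plate to the spread of control and sample wells; inactive = z-score above -3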;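 note: negative z-score means lost luminescence so less FERM oligomerization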
SDO1 yeast rescue – sdo1-depleted yeast growth rescue; S. cerevisiae sdo1-depleted JHY4D growth rescue, OD600 30 h; stronger effect = higher value; pdr5 snq2 efflux-pump mutant strain; z-score at 10 µM; 140,000 compounds, 0.21% hits; AID 817;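 active = z-score above 3 at both the 24 hr and the 30 hr optical density reads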;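 note: z-score against mean and SD of all compound wells on the same plate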
Plk1 PBD FP – Plk1 (human) PBD binding inhibition | P53350 | Plk1 PBD phosphopeptide binding, fluorescence polarization | inhibition, %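 (tested at about 20 µM)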 | 97,000 compounds, 0.13% hits | AID 693; in the data active = inhibition above about 34%, passing the limit was not always enough
Cav3 T inh – blocks human Cav3.2 T-type calcium channel. O95180. 100,000 compounds, 4% hits. B-score at 10 µM. Cav3.2-expressing cells, Fluo-4 calcium fluorescence FDSS; stronger effect = lower value;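 active = single-dose well whose peak fluorescence ratio is a statistical outlier from its plate by either plate-standardised score or position-corrected B-score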
PLK1 kinase inh – inhibitors of human PLK1 kinase | recombinant PLK1 kinase, TR-FRET peptide phosphorylation | P53350 | 97,000 compounds, 0.53% hits | inhibition, % at 10 µM;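 active = inhibition of 50% or more in the single-concentration screen; inactive = inhibition below 50%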;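 note: 0% = DMSO max control and 100% = H-89 dihydrochloride min control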
* = called active by the depositor. In the library only some 4.7% were active in any assay of this set; here they are far more common.

What do the screens show for `N#Cc1nc(-c2cccs2)oc1NCCc1ccccc1`?
hDAT+cocaine: -0.76; PTK2B oligo ant: -0.22; SDO1 yeast rescue: -2.7; Plk1 PBD FP: 14; Cav3 T inh: -3.9; PLK1 kinase inh: -5

How did Cc1ccc(-c2nc(CS(=O)(=O)CC(=O)N3CCc4ccccc4C3)c(C)o2)cc1 do in these assays?
hDAT+cocaine: 0.51; SDO1 yeast rescue: -0.42; Cav3 T inh: -9*

What do the screens show for `CCN(CC)C(=O)c1sc2nc(N3CCOCC3)c3c(c2c1N)CCCC3`?
hDAT+cocaine: 3*; PTK2B oligo ant: -0.41; SDO1 yeast rescue: -1.2; Plk1 PBD FP: 25; Cav3 T inh: -1.2; PLK1 kinase inh: -4

How did Cc1ccc(NC(=O)CSc2nnc(Cc3cccn3C)n2-c2ccc(F)cc2)cc1 do in these assays?
hDAT+cocaine: 0.067; SDO1 yeast rescue: -0.39; Plk1 PBD FP: -5; Cav3 T inh: -3.9*; PLK1 kinase inh: 3

How did Cc1cc(C)n2nc(SCC3COc4ccccc4O3)nc2n1 (stereo not given) do in these assays?
hDAT+cocaine: -0.095; PTK2B oligo ant: -0.37; SDO1 yeast rescue: 0.4; Plk1 PBD FP: -29; Cav3 T inh: -0.56; PLK1 kinase inh: -7

Results for O=C(CSc1nnc(Cc2cccs2)n1Cc1ccco1)Nc1cc(Cl)cc(Cl)c1 ?
hDAT+cocaine: 0.77; PTK2B oligo ant: -0.67; SDO1 yeast rescue: -1.8; Plk1 PBD FP: -10; Cav3 T inh: -4.3*; PLK1 kinase inh: -9

What do the screens show for `CCCCc1ccc(NS(=O)(=O)N(C)C)cc1`?
hDAT+cocaine: -0.014; PTK2B oligo ant: 0.26; SDO1 yeast rescue: 0.76; Cav3 T inh: -4.3*

Results for CC1(C)Nc2ccccc2N(CCC(=O)N2CCOCC2)C1=O ?
hDAT+cocaine: 1.6*; PTK2B oligo ant: -0.13; SDO1 yeast rescue: -0.54; Plk1 PBD FP: 10; Cav3 T inh: -0.3; PLK1 kinase inh: -6

Results for CCCCCn1c(N2CCN(Cc3ccccc3)CC2)nc2c1c(=O)[nH]c(=O)n2C ?
hDAT+cocaine: 3*; PTK2B oligo ant: 0.15; SDO1 yeast rescue: -0.64; Plk1 PBD FP: -1; Cav3 T inh: -0.056; PLK1 kinase inh: 10

Results for CCc1ccc2[nH]c(=O)c(CN(Cc3ccccc3OC)C(=O)Nc3ccccc3OC)cc2c1 ?
hDAT+cocaine: 0.013; PTK2B oligo ant: -1.3; SDO1 yeast rescue: -1.3; Plk1 PBD FP: -7; Cav3 T inh: -5.2*; PLK1 kinase inh: -32

What do the screens show for `COc1ccccc1C(=O)N/C(=C\c1ccc2c(c1)OCO2)C(=O)NCCc1nc2ccccc2[nH]1`?
SDO1 yeast rescue: 0.05

What do the screens show for `COc1ccc(N/N=C(/C#N)S(=O)(=O)c2nsc(C)c2C#N)cc1`?
hDAT+cocaine: -0.45; PTK2B oligo ant: -1.5; SDO1 yeast rescue: 0.31; Plk1 PBD FP: -4; Cav3 T inh: 1.8; PLK1 kinase inh: 8

What do the screens show for `CCOC(=O)c1ccc2c(c1)nc(-c1ccc(F)cc1)c1nccn12`?
SDO1 yeast rescue: -0.1

What do the screens show for `O=C(CCl)NC(=O)NC12CC3CC(CC(C3)C1)C2`?
SDO1 yeast rescue: -0.96

What do the screens show for `Cc1ccc(NC2=C(N3CCCCC3)C(=O)c3ccccc3C2=O)cc1`?
hDAT+cocaine: 0.49; PTK2B oligo ant: 0.26; SDO1 yeast rescue: -0.64; Plk1 PBD FP: 28; Cav3 T inh: -0.62; PLK1 kinase inh: -12

Results for CCn1c(CNC(=O)COc2ccc(C(C)C)cc2)nnc1SCC(=O)Nc1ccccc1F ?
hDAT+cocaine: -0.14; PTK2B oligo ant: -0.01; SDO1 yeast rescue: 0.22; Plk1 PBD FP: 10; Cav3 T inh: -1.9; PLK1 kinase inh: -10

What do the screens show for `CCOc1cccc2c1OC1(C)CC2NC(=O)N1c1ccc(OC)cc1` (stereo not given)?
hDAT+cocaine: 0.73; PTK2B oligo ant: 1.1; SDO1 yeast rescue: 0.55; Plk1 PBD FP: -20; Cav3 T inh: 0.19; PLK1 kinase inh: -10

Results for COc1ccc(C2=NOC(c3nnc(-c4ccccc4)o3)C2)cc1 (stereo not given) ?
hDAT+cocaine: 0.78; Cav3 T inh: -0.13

What do the screens show for `COc1ccc(-c2nc3cc(NC(=O)c4ccc5c(c4)OCO5)ccc3o2)cc1`?
hDAT+cocaine: -9*; PTK2B oligo ant: 0.01; SDO1 yeast rescue: -0.21; Plk1 PBD FP: -5; Cav3 T inh: 0.31; PLK1 kinase inh: -9

What do the screens show for `O=C(CSc1nc2ccccc2[nH]1)Nc1ccc2c(c1)OCCO2`?
hDAT+cocaine: 0.82; PTK2B oligo ant: -0.12; SDO1 yeast rescue: -0.27; Plk1 PBD FP: -6; Cav3 T inh: -3.9*; PLK1 kinase inh: -15

Results for O=C(c1ccccc1NS(=O)(=O)c1ccc(Br)s1)N1CCCC1 ?
hDAT+cocaine: -0.73; PTK2B oligo ant: -0.55; SDO1 yeast rescue: -0.62; Plk1 PBD FP: -11; Cav3 T inh: -1.8; PLK1 kinase inh: -11

What do the screens show for `Cc1ccc(S(=O)(=O)N2CCN(Cc3ccccc3)CC2)c(C)c1N(C)S(=O)(=O)c1ccccc1`?
SDO1 yeast rescue: -0.54

Results for CC(=O)c1cnc2ncnn2c1C ?
SDO1 yeast rescue: 0.63

What do the screens show for `COc1cccc(C(=O)NCCCN2CCN(CCCNC(=O)c3cccc(OC)c3)CC2)c1`?
SDO1 yeast rescue: -0.29

What do the screens show for `CC(C)c1noc2ncc(C(=O)c3cc(Cl)cc(Cl)c3O)cc12`?
hDAT+cocaine: -0.49; PTK2B oligo ant: -1.5; SDO1 yeast rescue: -2.2; Plk1 PBD FP: 6; Cav3 T inh: -6.5*; PLK1 kinase inh: 2

Results for CCN1C(=O)S/C(=C/c2cn(C)c3ccccc23)C1=O ?
SDO1 yeast rescue: -1.1

Results for CN(C)S(=O)(=O)Oc1ccsc1C(=O)Nc1ccc(Cl)cc1 ?
hDAT+cocaine: 0.32; PTK2B oligo ant: -1.6; SDO1 yeast rescue: -0.68; Plk1 PBD FP: 3; Cav3 T inh: -4.4*; PLK1 kinase inh: -2

What do the screens show for `COc1ccc(C(=O)OC/C(O)=C(\C#N)c2nc3ccccc3[nH]2)cc1S(=O)(=O)N1CCOCC1`?
SDO1 yeast rescue: -0.17

Results for Clc1ccc(OCc2nnc(SCc3nc4ccccc4[nH]3)n2Cc2ccco2)cc1 ?
hDAT+cocaine: -0.41; PTK2B oligo ant: 0.85; SDO1 yeast rescue: -2; Plk1 PBD FP: 6; Cav3 T inh: -8.5*; PLK1 kinase inh: 1

How did Cc1cc(C)n(-c2nc(SCCN(C)C)c3c4c(sc3n2)CCCC4)n1 do in these assays?
hDAT+cocaine: 3*; PTK2B oligo ant: -0.92; SDO1 yeast rescue: -1.7; Plk1 PBD FP: 5; Cav3 T inh: 0.41; PLK1 kinase inh: -6

Results for O=C1N(c2ccccc2)C2CS(=O)(=O)CC2N1c1ccc(Br)cc1 (stereo not given) ?
hDAT+cocaine: 0.93; PTK2B oligo ant: -0.46; SDO1 yeast rescue: -0.08; Plk1 PBD FP: -31; Cav3 T inh: -2.4*; PLK1 kinase inh: -1

How did CCCC[C@@H]1CCCO[C@@](C(=O)NCc2cc(C)n(C)n2)(C(F)(F)F)C1 do in these assays?
hDAT+cocaine: 0.48; Cav3 T inh: 1.2
